For 13 sequences, binding signal results are on record in PMC8384837, “Expanding the binding specificity for RNA recognition by a PUF domain”.

Holding throughout (assay): yeast three-hybrid, YBZ-1, SC-Leu-His + 0.5 mM 3-AT, 4 days
Common to all, as to settings: tags: N-Gal4 AD-HA kept; label: inside an RPR1-promoter hybrid RNA with tandem MS2 sites; ssRNA

One experiment has as its target PUM1 PUF domain R7-RRV (Homo sapiens, UniProt Q14671 828-1176, S1079R;N1080R;E1083V). In outline:
(§1)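 The interaction score is the log change in variant frequency from input to selection. Scores were computed in log2 with a pseudocount of 1 for absent variants, using Illumina sequencing of PCR-amplified repeat regions. The input came from four days on SC-Leu and the selection from four days on SC-Leu-His + 0.5 mM 3-AT. The cells were strain YBZ-1 (LexA–MS2 coat fusion, HIS3 reporter) co-expressing Pumilio-1 PUF domain libraries and matching RNA elements from a centromeric plasmid.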

For the next experiment, the target named is PUM1 PUF domain R3-LRL (Homo sapiens, UniProt Q14671 828-1176, C935L;Q939L). In outline: as §1
Another experiment concerns the target PUM1 PUF domain R3-FSR (Homo sapiens, UniProt Q14671 828-1176, C935F;R936S;Q939R). Summed up: as §1
In a further experiment the target is PUM1 PUF domain R3-CRV (Homo sapiens, UniProt Q14671 828-1176, Q939V). Summed up:
as §1

The target in the next experiment is PUM1 PUF domain R5-KNL (Homo sapiens, UniProt Q14671 828-1176, C1007K;R1008N;Q1011L). Summed up: as §1
A further experiment has as its target PUM1 PUF domain R5-RCD (Homo sapiens, UniProt Q14671 828-1176, C1007R;R1008C;Q1011D). In outline: as §1
In another experiment the target is PUM1 PUF domain R5-KRA (Homo sapiens, UniProt Q14671 828-1176, C1007K;Q1011A). Summed up: as §1
A further experiment deals with PUM1 PUF domain R5-RAD (Homo sapiens, UniProt Q14671 828-1176, C1007R;R1008A;Q1011D). In outline: as §1
A further experiment has as its target PUM1 PUF domain R2-RRV (Homo sapiens, UniProt Q14671 828-1176, N899R;Y900R;Q903V). Summed up: as §1
The target in another experiment is PUM1 PUF domain R1-KYV (Homo sapiens, UniProt Q14671 828-1176, S863K;R864Y;Q867V). In outline:
as §1

In a further experiment the target is PUM1 PUF domain R5-QCL (Homo sapiens, UniProt Q14671 828-1176, C1007Q;R1008C;Q1011L). In outline:
as §1

Another experiment has as its target PUM1 PUF domain R4-SRS (Homo sapiens, UniProt Q14671 828-1176, N971S;H972R;Q975S). In outline: as §1
Another experiment deals with PUM1 PUF domain R5-LYD (Homo sapiens, UniProt Q14671 828-1176, C1007L;R1008Y;Q1011D). Summed up: as §1
A further experiment has as its target PUM1 PUF domain R7-IFV (Homo sapiens, UniProt Q14671 828-1176, S1079I;N1080F;E1083V). Summed up:
as §1

For another experiment, the target named is PUM1 PUF domain R3-RVQ (Homo sapiens, UniProt Q14671 828-1176, C935R;R936V). Summed up:
as §1

The target in another experiment is PUM1 PUF domain R4-DRI (Homo sapiens, UniProt Q14671 828-1176, N971D;H972R;Q975I). In outline: as §1
The target of another experiment is PUM1 PUF domain R3-SSQ (Homo sapiens, UniProt Q14671 828-1176, C935S;R936S). In outline: as §1
A further experiment addresses PUM1 PUF domain R3-VCI (Homo sapiens, UniProt Q14671 828-1176, C935V;R936C;Q939I). Summed up: as §1
Another experiment addresses PUM1 PUF domain R4-LGL (Homo sapiens, UniProt Q14671 828-1176, N971L;H972G;Q975L). In outline:
as §1

A further experiment has as its target T1, PUM1 PUF domain R6-FYQ (Homo sapiens, UniProt Q14671 828-1176, N1043F).
T1 sequence: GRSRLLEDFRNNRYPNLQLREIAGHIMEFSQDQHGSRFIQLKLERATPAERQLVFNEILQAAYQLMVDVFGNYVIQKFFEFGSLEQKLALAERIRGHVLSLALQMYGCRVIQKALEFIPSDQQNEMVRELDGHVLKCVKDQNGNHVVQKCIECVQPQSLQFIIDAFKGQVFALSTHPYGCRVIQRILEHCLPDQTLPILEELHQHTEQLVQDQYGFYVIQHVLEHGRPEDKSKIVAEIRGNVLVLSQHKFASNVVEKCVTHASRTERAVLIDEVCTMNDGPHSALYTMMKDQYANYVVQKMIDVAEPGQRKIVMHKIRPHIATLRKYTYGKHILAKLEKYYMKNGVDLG
Summed up:
as §1

In the case of “GGCUAGAACUAGUGGAUCCCCCGGCGCCCGGCGGCUCGAGCCCGGGUAAGUUUAAAUAGUCUGCAUGCCGCCGGGCGCCAUGCCUGCAGGUCGACUCUAGAAAACAUG”, the binding signal with PUM1 PUF domain R7-RRV was 4.01 log2 enrichment (interaction score).

Regarding “GGCUAGAACUAGUGGAUCCCCCGGCGCCCGGCGGCUCGAGCCCGGGUAAGUGUAAGUAGUCUGCAUGCCGCCGGGCGCCAUGCCUGCAGGUCGACUCUAGAAAACAUG”, the binding signal with PUM1 PUF domain R3-LRL was 2.89 log2 enrichment (interaction score); with PUM1 PUF domain R3-FSR, 3.48 log2 enrichment (interaction score); in the experiment with PUM1 PUF domain R3-CRV, 1.31 log2 enrichment (interaction score).

Take “GGCUAGAACUAGUGGAUCCCCCGGCGCCCGGCGGCUCGAGCCCGGGUAAGUGUCAAUAGUCUGCAUGCCGCCGGGCGCCAUGCCUGCAGGUCGACUCUAGAAAACAUG”: the binding signal with PUM1 PUF domain R5-KNL was 4.73 log2 enrichment (interaction score); in the experiment with PUM1 PUF domain R5-RCD, 3.7 log2 enrichment (interaction score); in the experiment with PUM1 PUF domain R5-KRA it was 2.92 log2 enrichment (interaction score); with PUM1 PUF domain R5-RAD, 2.61 log2 enrichment (interaction score).

Consider “GGCUAGAACUAGUGGAUCCCCCGGCGCCCGGCGGCUCGAGCCCGGGUAAGUGUAAAGAGUCUGCAUGCCGCCGGGCGCCAUGCCUGCAGGUCGACUCUAGAAAACAUG”, for which the binding signal in the experiment with PUM1 PUF domain R2-RRV was 2.5 log2 enrichment (interaction score).

In the case of “GGCUAGAACUAGUGGAUCCCCCGGCGCCCGGCGGCUCGAGCCCGGGUAAGUCUAAAUAGUCUGCAUGCCGCCGGGCGCCAUGCCUGCAGGUCGACUCUAGAAAACAUG”, in the experiment with PUM1 PUF domain R7-RRV, the binding signal is 4.92 log2 enrichment (interaction score).

Turning to “GGCUAGAACUAGUGGAUCCCCCGGCGCCCGGCGGCUCGAGCCCGGGUAAGUGUAAAUUGUCUGCAUGCCGCCGGGCGCCAUGCCUGCAGGUCGACUCUAGAAAACAUG”, the binding signal with PUM1 PUF domain R1-KYV was 2.06 log2 enrichment (interaction score).

On to “GGCUAGAACUAGUGGAUCCCCCGGCGCCCGGCGGCUCGAGCCCGGGUAAGUGUGAAUAGUCUGCAUGCCGCCGGGCGCCAUGCCUGCAGGUCGACUCUAGAAAACAUG”, for which, in the experiment with PUM1 PUF domain R5-QCL, the binding signal was 2.87 log2 enrichment (interaction score).

For the sequence “GGCUAGAACUAGUGGAUCCCCCGGCGCCCGGCGGCUCGAGCCCGGGUAAGUGUACAUAGUCUGCAUGCCGCCGGGCGCCAUGCCUGCAGGUCGACUCUAGAAAACAUG”, the binding signal in the experiment with PUM1 PUF domain R4-SRS was 1.59 log2 enrichment (interaction score).

With “GGCUAGAACUAGUGGAUCCCCCGGCGCCCGGCGGCUCGAGCCCGGGUAAGUGUUAAUAGUCUGCAUGCCGCCGGGCGCCAUGCCUGCAGGUCGACUCUAGAAAACAUG”, the binding signal is 2.68 log2 enrichment (interaction score) with PUM1 PUF domain R5-RCD, 0.81 log2 enrichment (interaction score) in the experiment with PUM1 PUF domain R5-KRA, 1.31 log2 enrichment (interaction score) with PUM1 PUF domain R5-RAD and 3.06 log2 enrichment (interaction score) with PUM1 PUF domain R5-LYD.

In the case of “GGCUAGAACUAGUGGAUCCCCCGGCGCCCGGCGGCUCGAGCCCGGGUAAGUAUAAAUAGUCUGCAUGCCGCCGGGCGCCAUGCCUGCAGGUCGACUCUAGAAAACAUG”, the binding signal with PUM1 PUF domain R7-IFV was 2.59 log2 enrichment (interaction score).

As to “GGCUAGAACUAGUGGAUCCCCCGGCGCCCGGCGGCUCGAGCCCGGGUAAGUGUAAUUAGUCUGCAUGCCGCCGGGCGCCAUGCCUGCAGGUCGACUCUAGAAAACAUG”, the binding signal with PUM1 PUF domain R3-LRL is 0.28 log2 enrichment (interaction score); in the experiment with PUM1 PUF domain R3-CRV, 1.05 log2 enrichment (interaction score); in the experiment with PUM1 PUF domain R3-RVQ, 2.03 log2 enrichment (interaction score).

For “GGCUAGAACUAGUGGAUCCCCCGGCGCCCGGCGGCUCGAGCCCGGGUAAGUGUAUAUAGUCUGCAUGCCGCCGGGCGCCAUGCCUGCAGGUCGACUCUAGAAAACAUG”, the binding signal in the experiment with PUM1 PUF domain R4-SRS was 0.95 log2 enrichment (interaction score).

As for “GGCUAGAACUAGUGGAUCCCCCGGCGCCCGGCGGCUCGAGCCCGGGUAAGUGUAAAUAGUCUGCAUGCCGCCGGGCGCCAUGCCUGCAGGUCGACUCUAGAAAACAUG”, the binding signal in the experiment with PUM1 PUF domain R4-DRI was 5.23 log2 enrichment (interaction score); with PUM1 PUF domain R4-SRS it was 3.11 log2 enrichment (interaction score); with PUM1 PUF domain R3-SSQ, 2.66 log2 enrichment (interaction score); in the experiment with PUM1 PUF domain R3-VCI, 2.74 log2 enrichment (interaction score); with PUM1 PUF domain R4-LGL, 3.33 log2 enrichment (interaction score); with PUM1 PUF domain R6-FYQ it was 4.7 log2 enrichment (interaction score). Besides, the binding signal with PUM1 PUF domain R3-CRV is 2.9 log2 enrichment (interaction score).
